ChEMBL document CHEMBL4296182, “CO-ADD screening of NIH NCI Diversity Set V”
Several values for one entry are separate records, joined by “and”; a condition that tells them apart may be missing. Identical values can stand only once. For some assays here: Entries with a potency or affinity are not part of this list.

Experiments:
Staphylococcus aureus = experiment: Antibacterial activity against Staphylococcus aureus MRSA ATCC 43300 (CO-ADD:GP_020); MIC in CAMBH media using NBS plates, by Resazurin F(560/590); assay type: functional; conditions: Concentration 20 uM, ASSAY_TEST Inhibition of Bacterial Growth, detection method Resazurin, Fluorescence (ex560/em590), MEDIA CAMHB, plate type 384well, CORNING #3640, time 18 hr
Acinetobacter baumannii = experiment: Antibacterial activity against Acinetobacter baumannii ATCC 19606 (CO-ADD:GN_034); MIC in CAMBH media using NBS plates, by Resazurin F(560/590); assay type: functional; conditions: Concentration 20 uM, ASSAY_TEST Inhibition of Bacterial Growth, detection method Resazurin, Fluorescence (ex560/em590), MEDIA CAMHB, plate type 384well, CORNING #3640, time 18 hr
Escherichia coli = experiment: Antibacterial activity against Escherichia coli ATCC 25922 (CO-ADD:GN_001); MIC in CAMBH media using NBS plates, by Resazurin F(560/590); assay type: functional; conditions: Concentration 20 uM, ASSAY_TEST Inhibition of Bacterial Growth, detection method Resazurin, Fluorescence (ex560/em590), MEDIA CAMHB, plate type 384well, CORNING #3640, time 18 hr
Klebsiella pneumoniae = conditions: Concentration 20 uM, ASSAY_TEST Inhibition of Bacterial Growth, detection method Absorption (OD600), MEDIA CAMHB, plate type 384well, NBS, CORNING #3640, time 18 hr
Candida albicans = conditions: 20 µM
Cryptococcus neoformans = conditions: Concentration 20 uM, ASSAY_TEST Inhibition of Fungal Growth, detection method Resazurin, Absorption (OD600-OD570), plate type 384well, NBS, CORNING #3640

Row | Compound | Inhibition (Staphylococcus aureus) | Inhibition (Acinetobacter baumannii) | Inhibition (Escherichia coli) | Inhibition (Klebsiella pneumoniae) | Inhibition (Candida albicans) | Inhibition (Cryptococcus neoformans) | Inhibition (Staphylococcus aureus; 18 h, 20 µM) | Inhibition (Acinetobacter baumannii; 18 h, 20 µM) | Inhibition (Klebsiella pneumoniae; 20 µM) | Inhibition (Cryptococcus neoformans; 20 µM)
1 | CC1=C(C(N)=O)S(=O)(=O)c2ccccc21 | 7.64% | -12.26% | 14.02% | 8.77% | 2.88% | -16.62% | – | – | – | –
2 | Cc1ccccc1OCC(O)CN1CCN(c2ccc(Cl)cc2)CC1 (stereo not drawn) | 16.79% | 7.24% | 2.66% | 7.5% | 0.11% | -12.08% | – | – | – | –
3 | COc1cc(CCC(=O)O)on1 | 9.35% | -6.5% | 10.23% | 8.1% | -0.47% | -11.79% | – | – | – | –
4 | N#Cc1cc(-c2ccccc2)[nH]c1-c1nccc2ccccc12 | -0.89% | -11.99% | 7.81% | 10.89% | 17.5% | -6.55% | – | – | – | –
5 | Oc1ccc(N/C(S)=N/c2ccccc2)cc1 | -2.99% | 11.99% | -4.05% | 4.37% | 4.77% | 2.65% | – | – | – | –
6 | O=C(O)C1C2OC3C(OC(=O)C31)C2Br (stereo not drawn) | 25.96% | 9.29% | 24.67% | 4% | 4.3% | 11.09% | – | – | – | –
7 | O=C(O)c1ccccc1-c1ccccc1C(=O)Nc1ccc2c(c1)nc(O)c1ccccc12 | 7.3% | -9.28% | 10.96% | 7.34% | 7.22% | -6.01% | – | – | – | –
8 | CCN(CC)CCN1c2ccccc2Sc2ccc3ccccc3c21 | 2.63% | -0.08% | 11.87% | 8.87% | 0.24% | -5.58% | – | – | – | –
9 | COC(=O)c1cc(C)c(C)cc1NC1OC(CO)C(O)C1O (stereo not drawn) | -3.53% | 7.51% | -12.77% | 12.31% | 6.05% | -3.92% | – | – | – | –
10 | COc1ccc(C(=O)O)nc1C | -3.26% | -9.48% | 11.67% | 7.05% | -1.1% | -14% | – | – | – | –
11 | Cc1nc(Nc2ccc(F)cc2)nc(Nc2ccc(F)cc2)c1[N+](=O)[O-] | 16.01% | 5.04% | 5.3% | 11.05% | -2.79% | 0.25% | – | – | – | –
12 | c1ccc2sc(SCSc3nc4ccccc4s3)nc2c1 | -0.38% | -17.15% | 3.51% | 4.08% | 12.5% | -13.87% | – | – | – | –
13 | O=C(O)c1cc(O)ccc1/N=N/c1ccccc1 | 3.85% | -9.66% | 1.52% | 5.36% | 10.2% | -9.07% | – | – | – | –
14 | CCCCC[C@H](O)/C=C/[C@@H]1[C@@H](C/C=C\CCCC(=O)O)[C@@H](O)C[C@H]1O.NC(CO)(CO)CO [DINOPROST TROMETHAMINE] | 12.44% | -5.18% | 11.57% | 16.21% | -0.17% | -7.36% | – | – | – | –
15 | CC1=C(C#N)C(C)(C)C(C#N)=C(C)N1 | 13.81% | -13.23% | 8.21% | 8.84% | 0.55% | -14.16% | – | – | – | –
16 | O=C(Nc1ccc(C2=NCCCN2)cc1)Nc1ccc(C2=NCCCN2)cc1 | 7.85% | 9.82% | -5.49% | 24.63% | 1.67% | -6.84% | – | – | – | –
17 | O=C(/C=C\c1ccc(O)c(O)c1)OC1C(O)CC(OC(=O)/C=C/c2ccc(O)c(O)c2)(C(=O)O)CC1O (stereo not drawn) | 21.21% | -10.3% | 9.77% | 14% | -2.85% | -1.87% | – | – | – | –
18 | Cc1ccc(S(=O)(=O)CCOC(=O)CNC(=O)OCc2ccccc2)cc1 | 0.28% | 8.19% | 0.72% | 12.65% | 2.97% | -8.5% | – | – | – | –
19 | COC1OCC(O)C(NC(=O)N(C)N=O)C1O (stereo not drawn) | -1.39% | 15.65% | -7.74% | 18.14% | 5.35% | -2.94% | – | – | – | –
20 | COCCn1c2nc(=O)n(-c3ccccc3)c(=O)c-2nc2ccccc21 | 12.62% | -2.61% | 6.79% | 23.4% | 1.39% | 4.88% | – | – | – | –
21 | COc1cc(O)c(C(=O)/C=C/c2ccccc2)c(OC)c1 [FLAVOKAWAIN B] | 9.23% | 7.33% | 2.45% | 12.32% | 6.59% | -7.74% | – | – | – | –
22 | Cc1ccc(Nc2nnc(-c3ccc4c(c3)OCO4)o2)c(C)c1 | 30.86% | -8.42% | 5.86% | 21.23% | 28.8% | -3.73% | – | – | – | –

Row | Compound | Inhibition (Staphylococcus aureus) | Inhibition (Acinetobacter baumannii) | Inhibition (Escherichia coli) | Inhibition (Klebsiella pneumoniae) | Inhibition (Candida albicans) | Inhibition (Cryptococcus neoformans) | Inhibition (Staphylococcus aureus; 18 h, 20 µM) | Inhibition (Acinetobacter baumannii; 18 h, 20 µM) | Inhibition (Klebsiella pneumoniae; 20 µM) | Inhibition (Cryptococcus neoformans; 20 µM)
23 | CN(C)Cc1c[nH]c2nccnc12 | 11.84% | -4.46% | 11.46% | 8.34% | 0.19% | 2.55% | – | – | – | –
24 | OC(COc1cccc2ccccc12)CN1CCN(c2ccc(Cl)cc2)CC1 (stereo not drawn) | – | – | – | – | 1.46% and -1.63% | – | 7.27% and -7.63% | 6.27% and 10.91% | 26.3% and 15.3% | -9.84% and -9.74%
25 | C[C@]12CC[C@@H]3c4ccc(OCC(=O)O)cc4CC[C@H]3[C@@H]1CCC2=O | 9.17% | -16.81% | 9.71% | 8.63% | 3.7% | -16.24% | – | – | – | –
26 | CC1=CC(=O)CC(C)(C)C1(O)/C=C/C(C)=C/C(=O)O (stereo not drawn) | -9.32% | -14.23% | 1.66% | 3.67% | 5.51% | -3.67% | – | – | – | –
27 | CC(=O)Oc1ccc(C(c2ccc(OC(C)=O)cc2)c2ccccn2)cc1 [BISACODYL] | 25.36% | -9.02% | 15.4% | 14.3% | 0.53% | -1.75% | – | – | – | –
28 | COc1cc(NC(=O)CCl)ccc(=O)c1 | -5.48% | 6.09% | 9.48% | 4.54% | 1.92% | -8.46% | – | – | – | –
29 | COc1c(C=O)c2c(c(OC)c1OC)-c1ccc(OC)c(=O)cc1[C@@H](NC(C)=O)CC2 | -5.44% | -11.93% | 15.89% | 9.96% | 0.57% | -7.77% | – | – | – | –
30 | N#Cc1nnn2c1nc(N)c1c(Cl)cccc12 | 11.84% | 9.93% | 2.46% | 14.13% | 1.33% | -4.78% | – | – | – | –
31 | Cn1cnc2ncnn2c1=S | 0.31% | -8.2% | -1.17% | -0.39% | 2.7% | -8.45% | – | – | – | –
32 | COc1ccn(C2CCCCO2)c(=O)n1 (stereo not drawn) | 1.35% | -10.23% | 3.33% | 6.04% | 0.65% | -5.3% | – | – | – | –
33 | CCOC(=O)Cc1csc2nc(-c3ccccc3)nn12 | -0.44% | -7.19% | 5.98% | -2.91% | 3.06% | -9.7% | – | – | – | –
34 | COc1cccc(OCC(O)CN2CCN(c3ccc(Cl)cc3)CC2)c1 (stereo not drawn) | 13.17% | 4.14% | 2.15% | 0.79% | 0.05% | -12.54% | – | – | – | –
35 | c1ccc2c(c1)Oc1cccc3cccc-2c13 | 13.84% | -15.64% | 12.26% | 8.47% | 7.02% | -13.12% | – | – | – | –
36 | CCOC(=O)c1c(N)ssc1=S | 5.44% | 2.94% | -3.33% | 23.27% | 10.5% | -3.18% | – | – | – | –
37 | Cc1cc(NC(=O)Nc2cc(F)ccc2F)no1 | -1.77% | -0.21% | 10.41% | 7.53% | 2.67% | -5.29% | – | – | – | –
38 | CC1=CC2C(C(O)CC3(C)C2CC(C)C32OCOC23COCO3)C2(C)C/C(=C/O)C(=O)C=C12 (stereo not drawn) | 18.36% | -11.09% | 9.35% | 4.64% | 15.1% | -16.69% | – | – | – | –
39 | O=C1C2C3C=CC(O3)C2C(=O)N1Nc1ccccc1 (stereo not drawn) | -4% | 10.94% | -0.67% | 8.39% | 1.05% | -2.5% | – | – | – | –
40 | O=C(O)c1cc2cc(OCc3ccccc3)ccc2[nH]1 | 6.76% | 10.19% | 8.06% | 12.38% | 9.61% | -8.34% | – | – | – | –
41 | Nc1nnc(-c2cccnc2)s1 | -3.99% | -10.83% | 3.28% | -1.35% | 0.77% | -10.94% | – | – | – | –
42 | CC1=Nc2ccccc2/C1=C\c1c(C)[nH]c2ccccc12 | 7.03% | 6.7% | 0.88% | 14.94% | 6.28% | -2.97% | – | – | – | –
43 | Cc1nn(-c2ccccc2)nc1C(=O)Nc1ccc2[nH]ncc2c1 | 18.91% | 2.54% | 5.87% | 6.45% | -0.76% | -15.47% | – | – | – | –
44 | CCOC(=O)/C(C#N)=C/c1cccc(C)c1 | 35.48% | 11.54% | 20.45% | 6.23% | 19.3% | -0.16% | – | – | – | –
